# WRN inhibitor = qHTS for Inhibitors of WRN Helicase; Bifunctional 3'-5' exonuclease/ATP-dependent helicase WRN (Homo sapiens), Q14191; WRN helicase unwinding, fluorescent forked duplex, kinetic; Potency, µM (series often up to 114 µM), hits mostly inhibitors; 0.46% of 360,000 active; AID 651768, 2012; further: nearly all actives have a fitted effect of over 55% in size
#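 Screening of the MLSMR collection measured strand separation of a quenched forked DNA duplex (100 nM) by 20 nM WRN with 2 mM ATP, all final. Compounds were preincubated with enzyme 15 min at room temperature.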
# RECQ1 inh-1 = qHTS Assay for Inhibitors of RecQ-Like Dna Helicase 1 (RECQ1); 0.54% of 240,000 active; AID 2549, 2010; RECQ1 DNA unwinding, red fluorescence kinetic read; Potency, µM (top dose mostly 57.3 µM), actives largely listed as inhibitors; ATP-dependent DNA helicase Q1 (Homo sapiens), P46063; further: nearly all actives have a fitted effect of over 30% in size
#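 RECQ1T1 50 nM; forked duplex (20 bp + 30-nt ss tails) 200 nM, ATP 2 mM final; pH 8.0, 2 mM MgCl2, 2.5 ug/ml poly(dI-dC); 15 min compound preincubation; discontinuous kinetic read over 2 h at RT.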
# ERG-DNA inh = qHTS for Small Molecule Inhibitors of the ERG Ets/DNA interaction. 0.028% of 370,000 active. fluorescence polarization, His-ERG Ets domain / labelled DNA. Potency, µM (series often up to 76.9 µM), usual class: inhibitors. Transcriptional regulator ERG (Homo sapiens), P11308; active means well fitted inhibition curve with a large enough effect in the polarisation, with a control signal flat; inconclusive means small, poorly fitted or top-dose-only effect, or effect the other way, or a change in a side signal; inactive means no such curve, though single readings can be large or run the other way; the % refers to the polarisation;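 further: polarization taken with two DNA probes labelled with fluorescein and Texas red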
#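 His-tagged ERG Ets domain (1 uM in the protein solution; 300mM KCl, 50mM Tris-HCl, 1mM EDTA, 1mM DTT, pH 7.5) received compound, then a probe mix of 5 nM fluorescein-DNA and 100nM Texas-615-DNA. Fluorescence polarization was read for both dyes.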
# APE1 inh-1 = qHTS Assay for Inhibitors of the Human Apurinic/apyrimidinic Endonuclease 1 (APE1); 0.35% of 350,000 active; recombinant APE1, TAMRA/BHQ-2 abasic DNA cleavage fluorescence; DNA repair nuclease/redox regulator APEX1 (Homo sapiens), P27695; Potency, µM (doses to about 65.8 µM), most hits filed as inhibitors; further: nearly all actives have a fitted effect of over 55% in size
#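 Substrate: short duplex with […] THF abasic site, 5'-TAMRA and 3'-BHQ-2, 50 nM final. APE1 at 0.75 nM, preincubated 15 min RT with compound. Fluorescence increase from first to third read measured activity.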
# GCN5L2 inh = qHTS Assay for Inhibitors of GCN5L2; 0.21% of 390,000 active; Histone acetyltransferase KAT2A (Homo sapiens), Q92830; Potency, µM (highest dose often 58.9 µM), actives largely listed as inhibitors; GCN5L2 HAT assay, ThioGlo1 CoA-SH fluorescence
#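 Free CoA generated was detected with ThioGlo1 (50uM) fluorescence at Ex340nm/Em540nm, read immediately and after 20 min at room temperature. Enzyme, 20 nM in HEPES pH 7.5 buffer, saw compounds 15 min before adding 75uM H3(1-25) peptide and 70uM acetyl-CoA.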
# BLM helicase inh = qHTS Assay for Inhibitors of Bloom's syndrome helicase (BLM); RecQ-like DNA helicase BLM (Homo sapiens), P54132; recombinant BLM DNA unwinding, fluorescence dequenching; Potency, µM (series often up to 56.1 µM), usual class: inhibitors; 0.2% of 350,000 active; further: nearly all actives have a fitted effect of over 35% in size
# DNA dye displace = Counterscreen for APE1 Inhibitors: Fluorescent Dye Displacement Assay | DNA fluorescent dye displacement counterscreen, fluorescence | Potency, µM (doses to about 28.5 µM), actives largely listed as inhibitors | 7% of 480 active | shares compounds with APE1 inh-1 | AID 2564, 2010;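 further: loss of thiazole orange fluorescence as the dye is displaced from duplex DNA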
# EndoIV counter = Counterscreen for APE1 Inhibitors: qHTS Assay for Inhibitors of Endonuclease IV | shares compounds with APE1 inh-1 | E. coli Endo IV, fluorogenic AP-site DNA cleavage | Potency, µM (highest dose often 27.1 µM), hits mostly inhibitors | 4% of 560 active | AID 2565, 2010
# APE1 inh-2 = Confirmation qHTS Assay for Inhibitors of the Human Apurinic/apyrimidinic Endonuclease 1 (APE1). 44% of 750 active. shares compounds with APE1 inh-1. Potency, µM (highest dose often 57.1 µM), hits mostly inhibitors. purified APE1, fluorogenic abasic-site DNA cleavage; further: nearly all actives have a fitted effect of over 30% in size
# APE1 FP = qHTS FP-Based Assay for Inhibitors of the Human Apurinic/apyrimidinic Endonuclease 1 (APE1) | Potency, µM (series often up to 28.5 µM), hits mostly inhibitors | 7% of 480 active | shares compounds with APE1 inh-1 | APE1 binding to TAMRA-labelled double-stranded DNA, fluorescence polarization displacement
# RECQ1 inh conf = Confirmation qHTS Assay for Inhibitors of RecQ-Like Dna Helicase 1 (RECQ1); RECQ1 helicase DNA unwinding, fluorescence; Potency, µM (highest dose often 229 µM), most hits filed as inhibitors; AID 2708, 2010; 28% of 610 active; shares compounds with RECQ1 inh-1; further: nearly all actives have a fitted effect of over 45% in size
# ADP FP counter = Counterscreen for RECQ1 Inhibitors: ADP Fluorescence Polarization Displacement Assay. shares compounds with RECQ1 inh-1. ADP fluorescence polarization displacement counterscreen. Potency, µM (doses to about 228 µM), usual class: inhibitors. 27% of 530 active; further: nearly all actives have a fitted effect of over 45% in size
# RECQ1 inh-2 = Confirmation qHTS Assay for Inhibitors of RecQ-Like Dna Helicase 1 (RECQ1) - Round 2 Cherry Picks; Potency, µM (doses to about 119 µM), usual class: inhibitors; recombinant RECQ1 DNA unwinding, red fluorescence; shares compounds with RECQ1 inh-1; 15% of 1,100 active; further: nearly all actives have a fitted effect of over 50% in size
# Hits are given with their value; - = inactive; ? = inconclusive; . = no result given; [ ] = another dose, or the depositor's remark. Most compounds without a hit are left out; they make up all but 0.88% or so of the library. Unless noted, the call rests on the fitted dose curve; in most records, active means well fitted curve in the direction sought with a large enough effect; inconclusive means small, poorly fitted or top-dose-only effect, or another doubt; inactive means no such curve, though single readings can be large; an effect the other way counts as inactive or inconclusive.
SMILES,WRN inhibitor,RECQ1 inh-1,ERG-DNA inh,APE1 inh-1,GCN5L2 inh,BLM helicase inh,DNA dye displace,EndoIV counter,APE1 inh-2,APE1 FP,RECQ1 inh conf,others
CCOC(=O)[C@]12CCCC=C1N(Cc1ccccc1)C(=O)[C@H](CC(=O)NCC1CCCCC1)C2,-,.,.,.,.,.,.,.,.,.,.,
Cc1ccc(S(=O)(=O)Nc2csc(C)c2C(=O)O)cc1,-,?,-,11µM,-,-,-,-,?,?,.,RECQ1 inh-2=?
S=C(NCc1ccco1)Nc1ccc(Oc2ccc(Cl)cc2)cc1,-,?,-,-,-,-,.,.,.,.,.,RECQ1 inh-2=-
Cc1cccc(NC(=O)c2ccc3ccccc3n2)c1C,-,?,-,-,-,-,.,.,.,.,.,RECQ1 inh-2=-
CCOc1ccccc1-c1nnc2n1N=C(c1ccc(OC)c(OC)c1)CS2,.,-,.,10µM,.,-,?,-,-,?,-,
NS(=O)(=O)c1cc2c(cc1Cl)NCNS2(=O)=O,-,-,-,-,-,-,.,-,-,.,.,
CC[C@@H](c1ccccc1)n1c(=O)n2n(c1=O)[C@H]1[C@H](O)[C@H]3O[C@H]3C(=O)[C@H]1CC2,.,-[11.5 µM],.,?,.,-[12.4 µM],.,.,.,.,.,
N=C1S/C(=C\c2ccco2)C(=O)N1c1nccs1,-[11.6 µM],?,-,?,-,-,.,.,.,.,.,RECQ1 inh-2=-
O=C1C=CC2=C3c4cc(O)c(O)cc4CC3(O)COC2=C1O (centres undefined),4.5µM,1.3µM,-,0.11µM,.,16µM,?,-,1.4µM,18µM,11µM,ADP FP counter=3.2µM
COCCNC(=S)N1CCC2CC1c1c(Cl)cccc12 (centres undefined),-,.,.,.,.,.,.,.,.,.,.,
Cc1c(Cl)cccc1N=Cc1ccc([N+](=O)[O-])s1,-,?,-,?,-,-,?,-,-,-,.,RECQ1 inh-2=?
O=c1[nH]c2cc3c(cc2cc1CN(Cc1ccccc1)Cc1nnnn1Cc1ccco1)OCCO3,?,?,-,-,?,-,.,.,.,.,.,

# Bioassay records as filed in PubChem.
